The full list was thinned out, with hits kept by preference.
12-LOX inh – inhibitors of human 12S-lipoxygenase ALOX12 | 580,000 tested, 1.1% active | Potency, µM (top dose mostly 108 µM), for the others: at the highest dose activity change, negative = inhibition, most hits filed as inhibitors | purified 12hLO, xylenol orange hydroperoxide absorbance | AID 1671190 | P18054; also: potency is read from the fitted curve at half-maximal effect
Target sequence (P18054 whole entry, looked up): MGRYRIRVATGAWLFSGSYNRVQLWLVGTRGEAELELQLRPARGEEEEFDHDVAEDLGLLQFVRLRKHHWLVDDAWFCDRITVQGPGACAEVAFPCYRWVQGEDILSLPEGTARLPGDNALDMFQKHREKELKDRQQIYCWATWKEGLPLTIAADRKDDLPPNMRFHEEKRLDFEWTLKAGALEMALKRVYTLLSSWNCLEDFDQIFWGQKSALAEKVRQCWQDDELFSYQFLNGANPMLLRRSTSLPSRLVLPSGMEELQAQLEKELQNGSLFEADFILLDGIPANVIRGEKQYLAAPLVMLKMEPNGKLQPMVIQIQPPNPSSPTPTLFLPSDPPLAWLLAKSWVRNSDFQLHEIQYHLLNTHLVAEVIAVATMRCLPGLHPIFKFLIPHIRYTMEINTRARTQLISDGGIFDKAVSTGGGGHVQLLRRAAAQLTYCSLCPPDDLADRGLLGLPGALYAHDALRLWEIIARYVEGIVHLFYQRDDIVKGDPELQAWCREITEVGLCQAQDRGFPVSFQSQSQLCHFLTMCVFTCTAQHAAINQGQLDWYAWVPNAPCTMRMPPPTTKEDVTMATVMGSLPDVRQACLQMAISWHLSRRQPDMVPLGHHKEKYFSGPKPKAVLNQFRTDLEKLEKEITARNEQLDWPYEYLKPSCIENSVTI
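Purified human 12hLO (150 nM final) in 25 mM Hepes, 0.01% Triton X-100, pH 7.0 was preincubated 15 min at room temperature with compound. Then 40 uM arachidonic acid was added, 30 min. Hydroperoxide was read by Fe-XO absorbance ratio 573/405 nm.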
DT40 TDP1 CPT – DT40-hTDP1 cell growth loss with CPT; AID 686979; 420,000 tested, 12% active; Potency, µM (highest dose often 46.2 µM), without a hit: top-dose activity change, negative = growth inhibition, actives largely listed as inhibitors; chicken DT40 Tdp1-/-;hTDP1 cells + 20 nM CPT, ATP luminescence, 48 h; also: potency is read from the fitted curve at half-maximal effect; nearly all actives have a fitted effect of over 55% in size
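Chicken DT40 Tdp1-/- cells stably complemented with human TDP1 were seeded at 400 cells/well in medium containing 20 nM camptothecin, exposed to pin-transferred compounds, and grown at 37 °C for at least 48 hr. Viability was read as ATP luminescence.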
HT1080-NT tox – kills 2HG-producing HT-1080-NT fibrosarcoma cells. Potency, µM (highest dose often 46.1 µM), without a hit: at the highest dose activity, negative = less viability, hits mostly cytotoxic. HT-1080-NT fibrosarcoma viability, CellTiter-Glo ATP luminescence, 48 h. 360,000 tested, 1.6% active;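 also: NT is the 2HG producing partner of a matched IDH1 knockdown line; potency is read from the fitted curve at half-maximal effect; 0% = DMSO-treated cells and -100% = media-only wells without cells; nearly all actives have a fitted effect of over 55% in size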
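Viability of the 2HG-overproducing fibrosarcoma line after 48 hours of compound exposure at 37 degrees C was determined by luminescence with CellTiter-Glo, and concentration-effect curves were then fitted and categorized.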
IL-1B inflam inh – inflammasome signaling inhibition, IL-1 beta readout; activity change, % at 57.5 µM; 360,000 tested, 4.7% active; THP-1 LPS/ATP IL-1B secretion, AlphaLISA, 16 h; stronger effect = lower value; in the data active = activity change below about -50%; inconclusive = mostly about -30% to -49%
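Secreted IL-1B measured by AlphaLISA bead assay after 16 h compound exposure of THP-1 cells; compounds (final up to 57.5 uM) added 1 h before LPS (250 ng/mL) and ATP (1.25 mM) stimulation; lower signal means less secretion.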
DT40 TDP1 no CPT – qHTS for Inhibitors of human tyrosyl-DNA phosphodiesterase 1 (TDP1): qHTS in cells in absence of CPT | 420,000 tested, 15% active | DT40 Tdp1-/- hTDP1 cells, no CPT, ATP luminescence, 48 h | AID 686978, 2013 | Potency, µM (highest dose often 46.2 µM), inactives show at the highest dose activity change, negative = growth inhibition, most hits filed as inhibitors; also: potency is read from the fitted curve at half-maximal effect; nearly all actives have a fitted effect of over 55% in size
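Compound effects on proliferation are scored in DT40 Tdp1-/-;hTDP1 cells in the absence of CPT. ATP levels (CellTiter-Glo luminescence) are recorded after a ≥48 hr, 37 °C incubation.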
HT1080 IDH1KD tx – HT-1080 IDH1 knockdown cell toxicity (counter line) | HT-1080 IDH1 knockdown viability, ATP luminescence, 48 h | Potency, µM (top dose mostly 46.1 µM), for the others: at the highest dose activity, negative = toxicity, actives largely listed as cytotoxic | 360,000 tested, 2% active | AID 686971;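 also: potency is read from the fitted curve at half-maximal effect; 0% = DMSO wells and -100% = cell-free medium wells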
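Assay cells: HT-1080 with IDH1 knockdown, 750 per well, RPMI/5% FBS. Exposure: 48 h at 37 °C following 2 h pre-incubation. Read: CellTiter-Glo luminescence; fitted concentration-response, curve class assigned.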
Numbers without * were called inactive; ? = inconclusive; nt = no result shown; ! = repeats disagree; [ ] = another dose, or the depositor's remark. Unless noted, calls follow the shape of the dose curve; as a rule, active = well fitted curve in the direction sought with a large enough effect; inconclusive = small, poorly fitted or top-dose-only effect, or another doubt; inactive = no such curve, though single readings can be large; an effect the other way counts as inactive or inconclusive. Unless noted, % is scaled to controls: 0 for no effect and ±100 for the full control effect.

SMILES	12-LOX inh	DT40 TDP1 CPT	HT1080-NT tox	IL-1B inflam inh	DT40 TDP1 no CPT	HT1080 IDH1KD tx
CC(=O)c1ccc(NC(=O)C2CCCN(S(=O)(=O)c3ccc(Br)s3)C2)cc1 (configuration not stated)	?	-4.6%	nt	nt	-6.0%	nt
Cc1nnc(SCC(=O)Nc2nc3c(s2)CC(C)CC3)s1 (configuration not stated)	12.8%	?	1.7%	-6.4	10.3µM*	-6.3%
COc1cc(NC(=O)CCc2c(C)c3ccc(O)cc3oc2=O)cc(OC)c1	19.8%	nt	nt	nt	nt	nt
CCOc1ccc(C2C(C(C)=O)=C(O)C(=O)N2CCc2c[nH]c3ccccc23)cc1 (configuration not stated)	?	3.6%	-25.9%	14.7	-29.7%	?
CCOc1ccc(C(=O)/C=C/c2ccccc2C(F)(F)F)cc1	0.4%	-22.9%	14.2%	0.0	-9.3%	2.5%
Cn1c(=O)c2c(nc(Sc3ncccn3)n2Cc2ccc(Cl)cc2)n(C)c1=O	-15.6%	11.6µM*	-3.4%	14.7	?	-11.7%
CCCNC(=O)N[C@@H]1C[C@H](Cn2cc(-c3cccnc3)nn2)[C@@H](O)[C@H]1O	14.1µM*	nt	nt	nt	nt	nt
CCN(CC)c1ccc(/C=C/c2c(C)cnc3ccccc23)cc1	nt	?	nt	nt	11.2µM*	nt
CCc1noc(-c2ccn3c(CNC(=O)c4ccc(F)c(Cl)c4)nnc3c2)n1	26.3%	nt	nt	nt	nt	nt
CCCCCN(C(=O)CCC(=O)OCCOc1cccc(Cl)c1)c1c(N)n(CCCC)c(=O)[nH]c1=O	?	?	3.0%	-6.8	13µM*	-5.0%
COc1ccc(NC(=O)C(C)C2CCOCC2)c(C)c1 (configuration not stated)	16.8%	nt	nt	nt	nt	nt
CCOC(=O)Cc1csc(NC(=O)CSc2nc(=O)[nH]c3c2CCC3)n1	-4.7%	0.2%	2.3%	-90.2*	-28.2%	5.0%
COc1ccc(C(=O)C2CCN(C(=O)/C=C/c3cccc(C(F)(F)F)c3)CC2)cc1	17.8%	nt	nt	nt	nt	nt
CCN(CC)CCn1c2c(c(SCC(=O)Nc3nc(C)cs3)nc1=O)CCC2	0.3%	6.5%	-3.9%	-69.2*	6.6%	-1.5%
C[C@H]1[C@@H]2[C@@H](O)C([C@H](C)C(=O)NCCN3CCCC3)CC[C@@]2(C)CC[C@@H]1NC(=O)CC(C)(C)C (some centres not stated)	86.0%	nt	nt	nt	nt	nt
COc1cccc(-n2nnc3c(=O)n(Cc4cccc(F)c4)cnc32)c1	-18.2%	?	-19.2%	-54.9*	-8.1%	0.5%
CC(C)N[C@@H]1CO[C@H](CNC(=O)c2ccncc2)[C@H]1O	0.8%[176 µM]	nt	nt	nt	nt	nt
COc1ccccc1-c1nc(C#N)c(NCCN2CCOCC2)o1	41.7%	nt	nt	nt	nt	nt
CCOc1cc(/C=C\c2[nH]c(=O)[nH]c(=O)c2[N+](=O)[O-])ccc1OC(C)CC (configuration not stated)	7.7%	-19.1%	10µM*	-92.4*	-5.6%	?
CCOc1ccc(S(=O)(=O)N2CCN(Cc3nc4ccc(C)cc4o3)CC2)cc1	-21.3%	18.4µM*	nt	nt	?	nt
CC(C)NC(=O)NC(=O)COC(=O)c1cccc(S(=O)(=O)N2CCCCC2)c1	-16.0%	-26.1%	10.7%	-15.3	-1.3%	14.5%
O=C(CNC(=O)c1ccc(F)cc1)N/N=C/c1cc(Br)ccc1OC(=O)/C=C/c1ccco1	-17.2%	9.2µM*	?	148.8	2.59µM*	?
COc1ccc(S(=O)(=O)Cc2ccc(C(=O)NCc3ccccc3)o2)cc1	2.8%	-18.8%	-2.6%	-3.5	-11.3%	-2.0%
COc1cc(-c2ccccc2)nc(N)n1	8.2%	-0.3%	-7.6%	18.3	-1.3%	0.8%
CN(C)CCNC(=O)c1cccc(-c2cnc3c(NC=O)cc(-c4ccccc4F)cn23)c1	-8.7%	?	?	-15.4	20.6µM*	?
SMILES	12-LOX inh	DT40 TDP1 CPT	HT1080-NT tox	IL-1B inflam inh	DT40 TDP1 no CPT	HT1080 IDH1KD tx
COc1cc(F)ccc1CN1CCCCC12Cc1ccccc1CNC2=O (configuration not stated)	5.6%[6.33 µM]	nt	nt	nt	nt	nt
CC(C)(C)[C@H]1COC(=O)[C@H](NC(=O)OCC2c3ccccc3-c3ccccc32)C/C=C\C[C@@H](CC(=O)N[C@@H](CO)Cc2ccccc2)C(=O)N1	-17.1%	7.31µM*	?	20.9	?	0.5%
COCCNc1nc(NCCCN2CCCC2=O)c2sccc2n1	-7.4%	-3.4%	14.9%	0.0	-6.0%	0.3%
CN(C)CCCNc1nc2cc(-c3cccc(Cl)c3)sc2c(=O)n1C	-16.9%	?	?	-24.8	?	16.4µM*
COc1cccc(CNc2nc3ccc(C)cc3nc2-n2nc(C)cc2C)c1	-1.4%	nt	nt	nt	nt	nt
CCn1nc(C(=O)N[C@@H](CCSC)c2nc3ccccc3[nH]2)c2ccccc2c1=O	-0.9%	-27.3%	-2.5%	-3.8	-24.6%	0.3%
CC(=O)[C@H]1CC[C@H]2[C@@H]3C=CC4=CC(=O)CC[C@@]4(C)[C@@H]3CC[C@]12C	-27.7%	14.6µM*!	18.1%	2.9	13µM*	2.8%
COCCNC(=O)c1cccc(OC2CCN(Cc3cccc(SC)c3)CC2)c1	18.7%	?	-8.6%	?	16.4µM*	0.0%
Cc1ccc(/C=C2\SC(=S)N(CCC(=O)N3CCCCC3)C2=O)cc1	-0.8%	?	4.5%	-9.1	20.6µM*	1.6%
CCC(=O)N1CCc2ccc(OCc3nc(C(=O)NCCOC)co3)cc2C1c1ccc(C)cc1 (configuration not stated)	14.0%	nt	nt	nt	nt	nt
CCOC(=O)N1CCN(Cc2nc3cc(NC(=O)c4cccs4)ccc3n2CC)CC1	2.4%	23.1µM*	?	?	25.9µM*	?
Cc1c(Cc2ccccc2)c(=O)oc2c(O)c(O)ccc12	3.98µM*	-18.5%	-0.9%	174.3	?	-20.7%
O=C(O)C(=Cc1ccccc1Cl)c1ccccc1	nt	?	-0.6%	-6.5	-27.2%	22.4%
CC(=O)OCCNc1cc(SC(C)C)c2nonc2c1[N+](=O)[O-]	148.2%	-1.4%	-17.5%	-22.4	?	-5.1%
COc1cccc(C2C(C(C)=O)=C(O)C(=O)N2CCc2c[nH]c3ccccc23)c1 (configuration not stated)	5.01µM*	-4.4%	-15.1%	10.0	-24.3%	2.7%
CC1=C(C(=O)N(C(C)C)C(C)C)CC(CC(=O)NCCN2CCOCC2)C(=O)N1CCC1=CCCCC1 (configuration not stated)	-1.6%	-14.2%	7.5%	-15.9	-28.1%	6.6%
O=C(NCCCc1nc2ccccc2n1Cc1ccc(Cl)cc1Cl)c1ccco1	?	23.1µM*	nt	nt	?	nt
O=C(NCCOc1ccccc1Cl)c1ccc2c(c1)S(=O)(=O)c1cc(Cl)ccc1C2=O	-2.7%	?	9.9%	22.6	-27.1%	1.1%
O=C(Nc1cc(Cl)ncn1)c1ccccc1	0.0%	17.9%	-1.2%	-62.9*	13.9%	0.7%
COc1ccc(CCNC(=S)Nc2cccc(C)c2C)cc1	-0.3%	?	2.2%	18.0	?	12.7%

Compound activity: PubChem, National Center for Advancing Translational Sciences (NCATS)
